Drawing on PubChem BioAssay (EPA / NIEHS), this text covers outcome and AC50 for four compounds.

The nature of experiment [1]: ATG_CRE_CIS: Attagene CIS-FACTORIAL HepG2 Assay for human cAMP Responsive Element (CRE) binding protein 3 (AID 2282926). Particulars: HepG2 CRE cis-reporter, Attagene multiplexed mRNA; actives raise or lower the signal. The gist of the method: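 HepG2 cells transiently transfected with a multiplexed reporter library (CRE-driven unit among them) were dosed for 24 h. Reporter mRNA was quantified by RT-PCR, fluorescent labelling, HpaI digestion and capillary electrophoresis, with bidirectional fitting against DMSO baseline.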

Experiment [2] can be described thus: ATG_CMV_CIS: Attagene CIS-FACTORIAL HepG2 Assay for human CMV (Internal Marker) (AID 2282928).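 Further: endpoint acts as a background internal control marker rather than a target.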 Particulars: HepG2 CMV promoter reporter, transcription factor profiling; actives raise or lower the signal. The gist of the method:
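HepG2 cells transiently transfected with multiple cis-regulated reporter units; 24 h compound exposure. Reporter mRNA quantified by RT-PCR, 6-FAM primer-extension labeling, HpaI digestion and capillary electrophoresis; bidirectional fitting against DMSO baseline.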

Experiment [3] is described as follows: ATG_AP_1_CIS: Attagene CIS-FACTORIAL HepG2 Assay for human Activator Protein 1 (AP-1) (AID 2282931). Particulars: HepG2 Attagene cis-factorial AP-1 reporter mRNA; actives raise or lower the signal. The method in brief:
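HepG2, transient cis-reporter transfection; 24 h; readout RT-PCR/CE fluorescence; DMSO baseline, gain and loss fitted.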

The nature of experiment [4]: ATG_BRE_CIS: Attagene CIS-FACTORIAL HepG2 Assay for human Bone Morphogenetic Protein (BMP) Response Element (BRE) (AID 2282933). Particulars: HepG2 BMP response element reporter, Attagene transcription factor profiling; actives raise or lower the signal. The method in brief:
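Multiplexed cis-reporter assay, HepG2, 24 h exposure. mRNA from reporter units quantified via RT-PCR/CE; DMSO baseline; bidirectional curve fit.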

Experiment [5] has as its target Hepatocyte nuclear factor 3-beta (Homo sapiens) (UniProt Q9Y261). Nature of the experiment: ATG_FoxA2_CIS: Attagene CIS-FACTORIAL HepG2 Assay for human Forkhead box A2 (FOXA2) (AID 2282942). Particulars: HepG2 cis-reporter transcription factor activity, 24 h; actives raise or lower the signal. The method in brief:
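24 h dosing of HepG2 bearing cis-reporter constructs; mRNA readout by RT-PCR/CE fluorescence; bidirectional fit, DMSO baseline.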

Experiment [6] in a line: ATG_GATA_CIS: Attagene CIS-FACTORIAL HepG2 Assay for human GATA Binding Protein (AID 2282944). Particulars: HepG2 GATA cis-element reporter, Attagene multiplex mRNA; actives raise or lower the signal. The method in brief: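 After transfecting HepG2 cells with multiple cis-regulated reporter units, chemicals are dosed for 24 h; isolated RNA undergoes RT-PCR and fluorescent labeling before capillary electrophoresis, with activity expressed against DMSO.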

In experiment [7] the target is Hypoxia-inducible factor 1-alpha (Homo sapiens) (UniProt Q16665). Nature of the experiment: ATG_HIF1a_CIS: Attagene CIS-FACTORIAL HepG2 Assay for human Hypoxia Inducible Factor 1 (HIF1A) (AID 2282951). The settings on record: HepG2 Attagene cis-factorial HIF1a reporter transcription; actives raise or lower the signal. The gist of the method:
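After 24 h chemical exposure of reporter-transfected HepG2 cells, reporter cDNA was PCR-amplified, labelled by 6-FAM primer extension (2 min 95 C, 20 s 68 C, 10 min 72 C), HpaI-cut (2 h, 37 C) and analysed by CE.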

Experiment [8] deals with Hepatocyte nuclear factor 6 (Homo sapiens) (UniProt Q9UBC0). Nature of the experiment: ATG_HNF6_CIS: Attagene CIS-FACTORIAL HepG2 Assay for human Hepatocyte Nuclear Factor 6 (HNF6) (AID 2282952). The settings on record: HepG2 Attagene cis-factorial HNF6 reporter transcription; actives raise or lower the signal. The method in brief: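 HepG2 cells transiently transfected with cis-element-driven multiple reporter transcription units, dosed 24 h; reporter mRNA quantified by RT-PCR, FAM primer extension, HpaI digestion and capillary electrophoresis; bidirectional fit versus DMSO baseline.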

Experiment [9] deals with Heat shock factor protein 1 (Homo sapiens) (UniProt Q00613). Put plainly: ATG_HSE_CIS: Attagene CIS-FACTORIAL HepG2 Assay for human Heat Shock Transcription Factor 1 (HSE) (AID 2282953). The settings on record: HepG2 HSE cis-reporter, Attagene RNA transcription; actives raise or lower the signal. The gist of the method: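 Endogenous transcription factor activity captured via cis-promoter reporter units transfected into HepG2; treatment lasted 24 h. Fluorescence intensity of reporter fragments analysed with bidirectional curve fitting, DMSO baseline.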

Experiment [10] in a line: ATG_MRE_CIS: Attagene CIS-FACTORIAL HepG2 Assay for human Metal Responsive Element (MRE) (AID 2282954). The settings on record: HepG2 MRE cis-reporter transcription, Attagene multiplex; actives raise or lower the signal. The gist of the method: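 HepG2 cells transiently transfected with multiple cis-element reporter units measure endogenous MTF1-driven transcription. After 24 h compound exposure, reporter mRNA is quantified by RT-PCR with 6-FAM labelling, HpaI digestion and capillary electrophoresis; bidirectional fits versus DMSO.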

For experiment [11], the target named is Paired box protein Pax-6 (Homo sapiens) (UniProt P26367). Nature of the experiment: ATG_Pax6_CIS: Attagene CIS-FACTORIAL HepG2 Assay for human Paired Box 6 (PAX6) (AID 2282956). The settings on record: HepG2 CIS-FACTORIAL PAX6 reporter transcription, RNA readout; actives raise or lower the signal. The method in brief: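 HepG2 cells transiently transfected with multiplexed cis-promoter reporter units (endogenous TF activity) were dosed for 24 h. Reporter mRNA was quantified by RT-PCR, 6-FAM labeling, HpaI digestion and capillary electrophoresis; bidirectional fitting versus DMSO baseline.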

The nature of experiment [12]: ATG_VDRE_CIS: Attagene CIS-FACTORIAL HepG2 Assay for human Vitamin D Receptor Element (VDRE) (AID 2282968). The settings on record: HepG2 VDRE cis-reporter transcription, actives raise or lower the signal. The method in brief: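 HepG2 cells transiently transfected with cis-element reporter units, dosed 24 h; reporter mRNA measured by RT-PCR, 6-FAM labeling, HpaI digestion and capillary electrophoresis. Activity fitted bidirectionally against DMSO baseline.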

Experiment [13] can be described thus: ATG_NRF2_ARE_CIS: Attagene CIS-FACTORIAL HepG2 Assay for human Nuclear Factor Erythroid 2 Related Factor 2 (NFR2) response to Antioxidant Response Elements (ARE) (AID 2282992). Particulars: HepG2 Attagene ARE/NRF2 reporter, transcription factor activity; actives raise or lower the signal. The gist of the method: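 HepG2 cells transiently transfected with multiplexed cis-regulated reporter transcription units measure endogenous transcription factor activity. Reporter mRNA at 24 h is quantified by RT-PCR, fluorescent labelling and capillary electrophoresis, with bidirectional fitting relative to DMSO.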

Experiment [14] addresses Cellular tumor antigen p53 (Homo sapiens) (UniProt P04637). Nature of the experiment: ATG_p53_CIS: Attagene CIS-FACTORIAL HepG2 Assay for human p53 Transcription Factor (AID 2282994). The settings on record: HepG2 p53 cis-element reporter, Attagene mRNA; actives raise or lower the signal. The gist of the method: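 HepG2 cells transiently transfected with multiplexed cis-regulated reporter transcription units read endogenous TF activity. After 24 h compound exposure, reporter mRNA was quantified by RT-PCR, fluorescent labelling, HpaI digestion and capillary electrophoresis; bidirectional fits versus DMSO baseline.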

Experiment [15] can be described thus: ATG_XTT_Cytotoxicity: Cytotoxicity Assessment in the Attagene TRANS-FACTORIAL HepG2 Assay (AID 2283584; active means hit-call score of the fitted dose curve at least 0.9, where 1 is the maximum). The gist of the method: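 HepG2 human liver cells, transiently transfected with multiple GAL4-UAS reporter units, were dosed and read at 24 h by XTT as cell number. Loss of signal was fitted relative to DMSO negative control baseline.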
Experiment [16] deals with Aryl hydrocarbon receptor (Homo sapiens) (UniProt P35869). Nature of the experiment: ATG_Ahr_CIS: Attagene CIS-FACTORIAL HepG2 Assay for human Aryl Hydrocarbon Receptor (Ahr) (AID 2282930). Particulars: HepG2 AhR cis-factorial reporter transcription; actives raise or lower the signal. The gist of the method:
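HepG2 cells transiently transfected with cis-element-driven multiplexed reporter transcription units; endogenous transcription factor activity measured as reporter mRNA 24 h after dosing. RT-PCR, 6-FAM labelling, HpaI digestion, capillary electrophoresis; bidirectional fitting versus DMSO baseline.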

Experiment [17] is described as follows: ATG_Ets_CIS: Attagene CIS-FACTORIAL HepG2 Assay for human Erythroblast Transformation Specific (ETS) (AID 2282941). Particulars: HepG2 ETS cis-reporter transcription, actives raise or lower the signal. The method in brief:
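HepG2 cells transiently transfected with cis-promoter reporter transcription units were dosed for 24 h; reporter mRNA was measured by RT-PCR, 6-FAM primer extension, HpaI digestion and capillary electrophoresis, with bidirectional fitting against DMSO baseline.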

Experiment [18] in a line: ATG_FoxO_CIS: Attagene CIS-FACTORIAL HepG2 Assay for human Forkhead box O (FoxO) (AID 2282943). Particulars: HepG2 Attagene cis-reporter, FoxO element, mRNA; actives raise or lower the signal. The gist of the method:
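HepG2 cells transiently transfected with cis-promoter-driven multiple reporter transcription units; 24 h after chemical dosing, reporter mRNA quantified by RT-PCR, fluorescent primer extension, HpaI digestion and capillary electrophoresis. Bidirectional fitting versus DMSO baseline.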

Experiment [19] is described as follows: ATG_SREBP_CIS: Attagene CIS-FACTORIAL HepG2 Assay for human Sterol Regulatory Element Binding (SREBP) (AID 2282962). Particulars: HepG2 Attagene cis-factorial SREBP reporter, mRNA; actives raise or lower the signal. The gist of the method: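 HepG2 cells transiently transfected with multiplexed cis-element reporter units report endogenous transcription factor activity. After 24 h of chemical exposure, reporter mRNA was quantified by RT-PCR, 6-FAM labelling, HpaI digestion and capillary electrophoresis; bidirectional fits used DMSO as baseline.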

Experiment [20] in a line: ATG_NF_kB_CIS: Attagene CIS-FACTORIAL HepG2 Assay for human Nuclear Factor Kappa B (NF-kB) (AID 2282991). The settings on record: HepG2 Attagene cis-factorial NF-kB reporter mRNA; actives raise or lower the signal. The gist of the method:
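Fluorescence of labelled RT-PCR products separated by capillary electrophoresis gives reporter mRNA levels from transfected HepG2 cells exposed 24 h; values are fitted in both directions relative to DMSO.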

Each structure is given as a SMILES string. Results filed as inconclusive are left out. Activity calls are given as the source filed them. How the source made its calls, unless noted: active means hit-call score of the fitted dose curve at least 0.9, where 1 is the maximum; inactive means score below 0.9.

The AC50 is the midpoint of the concentration-response curve, whichever way the signal moves.

Chain of Paired box protein Pax-6 (Homo sapiens) (P26367 whole entry, looked up): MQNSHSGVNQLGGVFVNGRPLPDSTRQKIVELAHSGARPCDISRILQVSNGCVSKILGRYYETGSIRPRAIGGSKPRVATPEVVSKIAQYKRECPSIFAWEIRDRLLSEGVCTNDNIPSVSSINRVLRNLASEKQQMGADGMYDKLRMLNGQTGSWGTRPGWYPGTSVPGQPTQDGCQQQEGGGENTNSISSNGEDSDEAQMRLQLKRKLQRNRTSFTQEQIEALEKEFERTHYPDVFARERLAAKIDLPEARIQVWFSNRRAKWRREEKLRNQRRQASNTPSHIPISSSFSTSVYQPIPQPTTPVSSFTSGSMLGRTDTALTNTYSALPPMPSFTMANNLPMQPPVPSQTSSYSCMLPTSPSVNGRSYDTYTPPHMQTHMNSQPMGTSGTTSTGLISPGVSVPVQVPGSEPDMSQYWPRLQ
Chain of Heat shock factor protein 1 (Homo sapiens) (Q00613 whole entry, looked up, the tested form may be a part): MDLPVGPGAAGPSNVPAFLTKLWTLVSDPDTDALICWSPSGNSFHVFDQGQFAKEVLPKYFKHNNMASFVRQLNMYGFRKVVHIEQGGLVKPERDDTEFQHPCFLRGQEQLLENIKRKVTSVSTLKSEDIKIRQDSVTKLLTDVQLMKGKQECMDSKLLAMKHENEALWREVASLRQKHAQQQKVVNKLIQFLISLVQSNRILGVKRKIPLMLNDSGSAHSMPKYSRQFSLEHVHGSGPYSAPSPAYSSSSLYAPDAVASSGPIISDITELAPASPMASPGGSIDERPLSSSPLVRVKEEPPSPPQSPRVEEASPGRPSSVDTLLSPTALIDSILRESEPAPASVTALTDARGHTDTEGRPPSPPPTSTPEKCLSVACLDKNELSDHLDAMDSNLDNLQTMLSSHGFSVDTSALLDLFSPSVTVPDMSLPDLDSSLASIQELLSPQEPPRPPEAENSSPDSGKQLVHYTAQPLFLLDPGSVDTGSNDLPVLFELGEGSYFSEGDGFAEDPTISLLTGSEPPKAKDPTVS
Chain of Hepatocyte nuclear factor 6 (Homo sapiens) (Q9UBC0 whole entry, looked up): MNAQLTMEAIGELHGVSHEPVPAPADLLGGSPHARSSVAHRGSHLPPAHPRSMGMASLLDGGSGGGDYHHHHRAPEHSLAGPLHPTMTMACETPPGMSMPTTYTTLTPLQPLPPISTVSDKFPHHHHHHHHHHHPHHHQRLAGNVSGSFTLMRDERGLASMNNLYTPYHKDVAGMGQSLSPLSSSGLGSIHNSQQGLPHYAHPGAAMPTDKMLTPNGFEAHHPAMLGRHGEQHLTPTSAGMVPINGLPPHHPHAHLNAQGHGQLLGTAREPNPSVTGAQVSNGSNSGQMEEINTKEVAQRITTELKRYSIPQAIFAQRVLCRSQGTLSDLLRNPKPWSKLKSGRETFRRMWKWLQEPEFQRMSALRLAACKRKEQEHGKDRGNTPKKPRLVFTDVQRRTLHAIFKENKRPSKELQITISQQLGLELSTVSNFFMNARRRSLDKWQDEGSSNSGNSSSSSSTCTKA
Chain of Hypoxia-inducible factor 1-alpha (Homo sapiens) (Q16665 whole entry, looked up): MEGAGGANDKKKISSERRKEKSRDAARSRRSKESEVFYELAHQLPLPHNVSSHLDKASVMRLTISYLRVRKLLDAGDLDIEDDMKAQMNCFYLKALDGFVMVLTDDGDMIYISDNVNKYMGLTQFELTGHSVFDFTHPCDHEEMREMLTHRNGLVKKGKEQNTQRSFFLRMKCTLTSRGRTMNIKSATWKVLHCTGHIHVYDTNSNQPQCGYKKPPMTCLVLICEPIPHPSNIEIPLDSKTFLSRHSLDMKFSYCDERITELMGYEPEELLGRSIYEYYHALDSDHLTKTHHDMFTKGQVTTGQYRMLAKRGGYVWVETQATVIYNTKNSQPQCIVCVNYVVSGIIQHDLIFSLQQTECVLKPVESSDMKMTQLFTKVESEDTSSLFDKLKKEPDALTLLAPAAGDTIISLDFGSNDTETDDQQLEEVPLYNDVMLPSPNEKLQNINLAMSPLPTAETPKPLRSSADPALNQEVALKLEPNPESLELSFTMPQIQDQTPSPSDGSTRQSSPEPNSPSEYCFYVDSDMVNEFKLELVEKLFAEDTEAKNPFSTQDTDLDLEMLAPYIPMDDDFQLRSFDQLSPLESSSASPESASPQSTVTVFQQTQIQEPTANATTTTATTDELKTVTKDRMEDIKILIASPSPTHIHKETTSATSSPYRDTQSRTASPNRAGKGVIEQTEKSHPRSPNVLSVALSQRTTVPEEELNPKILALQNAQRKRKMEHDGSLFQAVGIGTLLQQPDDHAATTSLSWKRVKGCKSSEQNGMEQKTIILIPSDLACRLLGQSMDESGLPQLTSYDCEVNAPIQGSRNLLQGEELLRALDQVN
Chain of Cellular tumor antigen p53 (Homo sapiens) (P04637 whole entry, looked up): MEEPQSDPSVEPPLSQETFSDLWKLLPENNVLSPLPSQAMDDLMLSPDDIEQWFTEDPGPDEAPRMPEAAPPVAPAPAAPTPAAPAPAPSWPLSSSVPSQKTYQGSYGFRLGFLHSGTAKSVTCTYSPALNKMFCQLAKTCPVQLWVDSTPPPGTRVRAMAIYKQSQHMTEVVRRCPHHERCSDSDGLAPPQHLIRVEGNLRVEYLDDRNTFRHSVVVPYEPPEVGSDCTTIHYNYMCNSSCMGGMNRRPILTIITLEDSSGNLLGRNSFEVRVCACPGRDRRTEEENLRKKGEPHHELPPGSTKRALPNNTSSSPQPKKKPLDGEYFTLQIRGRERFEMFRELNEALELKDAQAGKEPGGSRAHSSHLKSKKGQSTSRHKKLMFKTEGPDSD
Chain of Hepatocyte nuclear factor 3-beta (Homo sapiens) (Q9Y261 whole entry, looked up): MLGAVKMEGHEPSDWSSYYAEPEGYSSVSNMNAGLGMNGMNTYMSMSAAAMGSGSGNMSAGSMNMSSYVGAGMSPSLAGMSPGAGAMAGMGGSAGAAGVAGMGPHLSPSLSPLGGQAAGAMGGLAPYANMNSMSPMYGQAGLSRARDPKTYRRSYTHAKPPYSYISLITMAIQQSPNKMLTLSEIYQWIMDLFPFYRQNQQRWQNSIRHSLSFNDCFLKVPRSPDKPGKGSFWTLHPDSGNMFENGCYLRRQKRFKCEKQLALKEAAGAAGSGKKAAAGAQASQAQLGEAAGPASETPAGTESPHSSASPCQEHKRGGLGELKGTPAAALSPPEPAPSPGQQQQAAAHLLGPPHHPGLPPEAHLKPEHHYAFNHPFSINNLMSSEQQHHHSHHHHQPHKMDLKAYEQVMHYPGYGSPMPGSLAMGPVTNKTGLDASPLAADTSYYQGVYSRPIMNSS
Chain of Aryl hydrocarbon receptor (Homo sapiens) (P35869 whole entry, looked up): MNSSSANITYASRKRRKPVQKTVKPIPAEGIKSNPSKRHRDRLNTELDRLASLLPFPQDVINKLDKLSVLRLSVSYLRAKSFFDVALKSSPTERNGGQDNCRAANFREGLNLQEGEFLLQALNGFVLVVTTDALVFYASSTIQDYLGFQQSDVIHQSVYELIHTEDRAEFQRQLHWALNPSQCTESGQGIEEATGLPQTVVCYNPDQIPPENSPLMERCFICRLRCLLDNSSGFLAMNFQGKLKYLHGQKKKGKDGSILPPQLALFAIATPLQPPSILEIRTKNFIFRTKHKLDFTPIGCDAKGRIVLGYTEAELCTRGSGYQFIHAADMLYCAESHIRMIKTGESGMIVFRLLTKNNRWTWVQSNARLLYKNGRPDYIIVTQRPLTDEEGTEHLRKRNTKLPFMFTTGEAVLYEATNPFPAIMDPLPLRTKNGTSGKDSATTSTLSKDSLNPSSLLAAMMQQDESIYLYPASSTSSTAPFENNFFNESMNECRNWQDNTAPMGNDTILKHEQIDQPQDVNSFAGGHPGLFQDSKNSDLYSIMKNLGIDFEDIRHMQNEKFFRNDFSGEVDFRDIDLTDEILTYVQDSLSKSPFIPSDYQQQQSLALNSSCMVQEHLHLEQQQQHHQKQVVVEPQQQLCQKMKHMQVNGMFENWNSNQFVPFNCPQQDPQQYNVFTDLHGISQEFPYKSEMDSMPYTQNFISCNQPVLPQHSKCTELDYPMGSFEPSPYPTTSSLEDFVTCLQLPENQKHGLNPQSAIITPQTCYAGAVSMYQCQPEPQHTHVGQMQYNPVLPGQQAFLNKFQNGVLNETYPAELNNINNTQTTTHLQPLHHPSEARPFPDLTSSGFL

Regarding `Nc1ccccc1C(=O)Oc1ccc2ccccc2c1`, the outcome in experiment [1], in experiment [3], in [5], in experiment [7], in experiment [8] and in experiment [12] was inactive. The compound was called inactive in experiment [14] and in experiment [15]. In addition, the AC50 was 77 µM (active) in experiment [2]; 161 µM (active) in experiment [4]; 143 µM (active) in experiment [6]; 27.7 µM (active) in experiment [9]; 67.2 µM (active) in experiment [10]; 46.9 µM (active) in [11]. In [13], the AC50 was 31.7 µM (active).
`BrCBr`: the compound was classed as inactive in experiment [1], in [16], in experiment [3], in [17], in experiment [5] and in [18]. Also, the call in [6], in [7], in [8], in [9], in experiment [10] and in experiment [11] was inactive. Besides, the compound was called inactive in [19], in experiment [12], in experiment [13], in experiment [14] and in experiment [15].
Regarding `c1cc(OCC2CO2)ccc1Cc1ccc(OCC2CO2)cc1` (stereo not given), the AC50 in experiment [1] was 19.6 µM (active); in experiment [3], 59.1 µM (active); in experiment [8], 45.8 µM (active); in experiment [9] it was 62.6 µM (active); in experiment [10] it was 42.6 µM (active); in [11] it was 33.4 µM (active). Moreover, the AC50 was 8.36 µM (active) in experiment [12], 54.7 µM (active) in [20], 8.95 µM (active) in experiment [13] and 55.3 µM (active) in [14]. Moreover, the compound was classed as inactive in experiment [4], in experiment [17], in experiment [5], in experiment [18], in experiment [6] and in experiment [7]. For the same compound, the compound was classed as inactive in [15].
`Cc1ncc(C[n+]2csc(CCO)c2C)c(N)n1`: the result in [2], in experiment [16], in experiment [3], in experiment [4], in experiment [17] and in experiment [5] was inactive. The compound was classed as inactive in [18], in experiment [6], in experiment [8], in experiment [10], in [11] and in experiment [19]. Further, the result in experiment [12], in [20], in experiment [13] and in experiment [14] was inactive.
